# Reference: PubChem BioAssay (NCI)
# About 79,000 compounds went through this panel and 15% of them were active in at least one assay; those are over-represented in the sample as a whole. Values without a mark were called inactive. The source made the active and inactive calls. Cut-off read from the data, not from the text of the source: active = growth inhibition above about 70%; inactive = the rest.
# Tests used:
# [1] = NCI Yeast Anticancer Drug Screen. Data for the rad50 strain (AID 155);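 note: 0% = growth of vehicle-only cultures of the same strain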; details: S. cerevisiae rad50 strain growth inhibition, stronger effect = higher value
# Procedure, shortened: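 DNA repair mutant yeast, compound exposure, growth read-out; inhibition is taken relative to vehicle.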
# [2] = NCI Yeast Anticancer Drug Screen. Data for the mec2-1 strain (AID 157); details: S. cerevisiae mec2-1 strain, stronger effect = higher value
# Procedure, shortened: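 mec2-1 yeast strain, carrying an alteration in DNA damage repair or cell cycle control, was exposed to compounds; growth inhibition was measured relative to vehicle-treated controls.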
# [3] = NCI Yeast Anticancer Drug Screen. Data for the sgs1 mgt1 strain (AID 161);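 note: 0% = growth of cultures given vehicle only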; details: S. cerevisiae sgs1 mgt1 strain, stronger effect = higher value
# Procedure, shortened: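 Growth of a repair-deficient yeast mutant was monitored after compound treatment and expressed as inhibition relative to vehicle-treated cultures.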
# [4] = NCI Yeast Anticancer Drug Screen. Data for the cln2 rad14 strain (AID 165);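 note: 0% = growth equal to vehicle treated cultures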; details: S. cerevisiae cln2 rad14 strain, stronger effect = higher value
# Procedure, shortened: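 Yeast carrying cln2 and rad14 alterations (cell cycle control and DNA damage repair) were exposed to compounds. Growth inhibition was measured against vehicle-treated controls.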
# [5] = NCI Yeast Anticancer Drug Screen. Data for the bub3 strain (AID 167); details: S. cerevisiae bub3 mutant strain, stronger effect = higher value
# Procedure, shortened: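 In this screen, a yeast mutant lacking normal mitotic checkpoint function is challenged with compound. Relative growth versus vehicle gives the inhibition value.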
# [6] = NCI Yeast Anticancer Drug Screen. Data for the mlh1 rad18 strain (AID 175); details: S. cerevisiae mlh1 rad18 strain growth inhibition, stronger effect = higher value
# Procedure, shortened: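 Growth inhibition of the yeast strain was measured after compound exposure and expressed relative to vehicle-treated controls. The strain carries defined defects in DNA damage repair.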
# [7] = at 5.0 µM (retest, dose inferred, filed as 0.5)
# [8] = at 50.0 µM (retest, dose inferred, filed as 5.0)
SMILES,"growth inhibition [1, 7]","growth inhibition [1, 8]",growth inhibition ([1]; at 50.0 µM),"growth inhibition [2, 7]","growth inhibition [2, 8]",growth inhibition ([2]; at 50.0 µM),"growth inhibition [3, 7]","growth inhibition [3, 8]",growth inhibition ([3]; at 50.0 µM),"growth inhibition [4, 7]","growth inhibition [4, 8]",growth inhibition ([4]; at 50.0 µM),"growth inhibition [5, 7]","growth inhibition [5, 8]",growth inhibition ([5]; at 50.0 µM),"growth inhibition [6, 7]","growth inhibition [6, 8]",growth inhibition ([6]; at 50.0 µM)
O=C1C(=O)N(c2ccc(Cl)c(Cl)c2)C(=O)C(=O)C1c1nc2ccccc2o1,21%,98% (active),97.2% (active),17%,98% (active),92.8% (active),27%,95% (active),97.2% (active),22%,90% (active),94.8% (active),3%,96% (active),83.1% (active),14%,95% (active),96.7% (active)
Oc1cccc2ccc(SSc3ccc4cccc(O)c4n3)nc12,99% (active),95% (active),92.2% (active),100% (active),95% (active),95.7% (active),94% (active),95% (active),93% (active),85% (active),87% (active),74.8% (active),96% (active),95% (active),90.5% (active),93% (active),93% (active),93.3% (active)
N#Cc1ccc(C2Oc3ccc(Cl)cc3C=C2[N+](=O)[O-])cc1 (configuration not stated),98% (active),99% (active),84.7% (active),100% (active),99% (active),75.7% (active),100% (active),99% (active),91.2% (active),98% (active),98% (active),88.7% (active),98% (active),98% (active),75.6% (active),99% (active),99% (active),83.3% (active)
O=C1c2ccccc2C(=O)[C@@]23O[C@@]12C1(Oc2cccc4cccc(c24)O1)[C@@H]1O[C@@H]1[C@@H]3O,79% (active),98% (active),88.1% (active),84% (active),99% (active),91% (active),62%,99% (active),91.2% (active),48%,98% (active),88.7% (active),56%,99% (active),89.5% (active),85% (active),98% (active),84.9% (active)
CCCCCCCCCCCCCCC(O)C[N+](C)(CCO)CCO (configuration not stated),29%,98% (active),86.6% (active),22%,99% (active),87.7% (active),32%,99% (active),88.8% (active),10%,98% (active),88.3% (active),28%,99% (active),86% (active),32%,98% (active),88.9% (active)
O=C1c2ccccc2CN1Cc1ccc(Cl)c(Cl)c1,-1%,93% (active),84.4% (active),-3%,95% (active),42.2%,-1%,96% (active),93.1% (active),-1%,81% (active),45.5%,3%,92% (active),79.4% (active),-2%,91% (active),65%
CCOC(=O)Cc1csc(/N=C\c2c(O)c3ccccc3oc2=O)n1,22%,38%,-4.35%,16%,25%,-32.4%,22%,37%,-10.9%,26%,21%,18.7%,20%,42%,-27.1%,24%,45%,41.4%
C[n+]1c(-c2cccc(OCCCCCCCCCCOc3cccc(-c4c5cc(N)ccc5c5ccc(N)cc5[n+]4C)c3)c2)c2cc(N)ccc2c2ccc(N)cc21,99% (active),81% (active),79.4% (active),99% (active),84% (active),84.4% (active),99% (active),85% (active),87.9% (active),99% (active),86% (active),88% (active),99% (active),80% (active),84.2% (active),97% (active),68%,87.7% (active)
Nc1cccc2c1C(=O)c1cccc(Cl)c1C2=O,31%,83% (active),87.7% (active),3%,16%,11.8%,0%,14%,21.1%,1%,2%,-82%,5%,21%,58%,11%,30%,50.3%
COC(=O)c1ccccc1NC(=S)NN(C)C,13%,20%,-0.25%,7%,17%,-14.3%,-5%,16%,-8.9%,9%,11%,18.2%,-20%,36%,3.85%,16%,28%,-2%
CCOC(=O)c1c(Cl)nc2ccccc2c1N=[N+]=[N-],-10%,77% (active),79.3% (active),14%,95% (active),82.5% (active),-13%,93% (active),88.7% (active),20%,86% (active),58%,-21%,81% (active),86.8% (active),2%,95% (active),89.5% (active)
COC(=O)c1nnn(-c2cc(Cl)ccc2Cl)c1C(=O)c1ccc(Cl)c(Cl)c1,12%,98% (active),98.8% (active),4%,98% (active),96.8% (active),14%,98% (active),99% (active),6%,97% (active),95.5% (active),18%,99% (active),95.3% (active),17%,99% (active),99% (active)
FC(F)(F)c1ccccc1NC(=S)SCc1ccco1,1%,52%,93.7% (active),1%,32%,76.3% (active),1%,45%,87.7% (active),-4%,17%,52.1%,8%,33%,81.3% (active),-2%,57%,88.3% (active)
NC(=S)NNC(=O)c1cccnc1,4%,78% (active),-5.1%,1%,39%,-5.95%,2%,46%,45.6%,5%,75% (active),-31.4%,2%,82% (active),0.15%,-1%,68%,50.8%
Cc1cc(O)c(NCCN(C)C)c2c(=O)c3ccccc3sc12,18%,97% (active),98.5% (active),7%,97% (active),99.1% (active),8%,98% (active),98.8% (active),12%,97% (active),97.8% (active),6%,94% (active),98% (active),5%,97% (active),98.7% (active)
O=Cc1[nH]c(=S)[nH]c(=O)c1CCCc1ccccc1,-15%,79% (active),95.8% (active),-7%,90% (active),78.2% (active),15%,97% (active),98.5% (active),17%,92% (active),82.3% (active),5%,95% (active),85% (active),11%,97% (active),98.2% (active)
CN(C)CC1CCc2c(ccc3ccccc23)C1=O (configuration not stated),8%,68%,69%,-16%,28%,66.8%,29%,76% (active),71.1% (active),12%,46%,39.7%,19%,82% (active),58.8%,40%,78% (active),53.8%
O=[N+]([O-])c1cc(Cl)cc(C(c2cc(Cl)cc([N+](=O)[O-])c2O)C(Cl)(Cl)Cl)c1O,52%,94% (active),97.7% (active),50%,98% (active),98.4% (active),38%,92% (active),98.1% (active),36%,96% (active),97% (active),33%,96% (active),97.2% (active),66%,96% (active),98.3% (active)
CCCCCCCCCCCCc1ccc(S(=O)(=O)O)cc1.[Zn+2],-2%,55%,78.4% (active),19%,27%,13.2%,-4%,59%,75.3% (active),3%,38%,-49%,-8%,35%,6.15%,-2%,71% (active),30.1%
